Assay outcomes deposited in PubChem by National Center for Advancing Translational Sciences (NCATS).
Only some compounds are listed: those with a hit (about 10% of all), similar ones and a draw of the others.
3T3 cytotox: kills NIH 3T3 cells; NIH 3T3 viability, CellTiter-Glo ATP luminescence, 48-72 h; Potency, µM (doses to about 96.7 µM), for inactives: at the top dose activity change, negative = cytotoxicity, hits mostly inhibitors; actives 4.3% (n = 94,000); also: nearly all actives have a fitted effect of over 55% in size
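Mouse fibroblast NIH 3T3 cells, 400 per well, received compound via pintool and were incubated for 48 or 72 hr prior to CellTiter-Glo ATP luminescence measurement.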
Luciferase inh: inhibitors of firefly (Photinus pyralis) luciferase | actives 2.5% (n = 76,000) | Potency, µM (top dose mostly 115 µM), most hits filed as inhibitors | AID 1347043 | purified P. pyralis luciferase, luminescence, biochemical | P08659; also: nearly all actives have a fitted effect of over 65% in size
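Purified 10nM P. pyralis luciferase with 10uM D-luciferin and 10uM ATP in 50mM Tris acetate pH 7.5, 10mM Mg acetate, 0.01% Tween-20, 0.05% BSA. qHTS titration; luminescence read by CCD imager.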
GPT2 inh: inhibitors of human GPT2 alanine aminotransferase; Q8TD30; actives 0.25% (n = 100,000); Recombinant GPT2, coupled pyruvate oxidase/HRP Amplex Red fluorescence; Potency, µM (titrated, usually from 57.7 µM), without a hit: at the top dose activity change, negative = inhibition, most hits filed as inhibitors; AID 1671188; also: nearly all actives have a fitted effect of over 60% in size
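Fluorescence of coupled pyruvate oxidase/HRP/Amplex Red system (50uM Amplex, 30 min, dark) reports pyruvate formed by GPT2. Enzyme reaction: 10ng/uL GPT2, 2mM L-alanine, 250uM a-KG, 30 min room temperature, pH 7.5; 50uM AOA control.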
hNpr1 antagonist: blocks ANP-stimulated signaling of human Npr1 receptor; HEK293 hNpr1 GloSensor cGMP, ANP-stimulated luminescence; Potency, µM (highest dose often 46.3 µM), inactives show at the top dose activity change, negative = inhibition, usual class: inhibitors; actives 1.6% (n = 76,000); AID 1347048; calls by dose curve; also: nearly all actives have a fitted effect of over 60% in size
Target sequence (P16066 whole entry, looked up): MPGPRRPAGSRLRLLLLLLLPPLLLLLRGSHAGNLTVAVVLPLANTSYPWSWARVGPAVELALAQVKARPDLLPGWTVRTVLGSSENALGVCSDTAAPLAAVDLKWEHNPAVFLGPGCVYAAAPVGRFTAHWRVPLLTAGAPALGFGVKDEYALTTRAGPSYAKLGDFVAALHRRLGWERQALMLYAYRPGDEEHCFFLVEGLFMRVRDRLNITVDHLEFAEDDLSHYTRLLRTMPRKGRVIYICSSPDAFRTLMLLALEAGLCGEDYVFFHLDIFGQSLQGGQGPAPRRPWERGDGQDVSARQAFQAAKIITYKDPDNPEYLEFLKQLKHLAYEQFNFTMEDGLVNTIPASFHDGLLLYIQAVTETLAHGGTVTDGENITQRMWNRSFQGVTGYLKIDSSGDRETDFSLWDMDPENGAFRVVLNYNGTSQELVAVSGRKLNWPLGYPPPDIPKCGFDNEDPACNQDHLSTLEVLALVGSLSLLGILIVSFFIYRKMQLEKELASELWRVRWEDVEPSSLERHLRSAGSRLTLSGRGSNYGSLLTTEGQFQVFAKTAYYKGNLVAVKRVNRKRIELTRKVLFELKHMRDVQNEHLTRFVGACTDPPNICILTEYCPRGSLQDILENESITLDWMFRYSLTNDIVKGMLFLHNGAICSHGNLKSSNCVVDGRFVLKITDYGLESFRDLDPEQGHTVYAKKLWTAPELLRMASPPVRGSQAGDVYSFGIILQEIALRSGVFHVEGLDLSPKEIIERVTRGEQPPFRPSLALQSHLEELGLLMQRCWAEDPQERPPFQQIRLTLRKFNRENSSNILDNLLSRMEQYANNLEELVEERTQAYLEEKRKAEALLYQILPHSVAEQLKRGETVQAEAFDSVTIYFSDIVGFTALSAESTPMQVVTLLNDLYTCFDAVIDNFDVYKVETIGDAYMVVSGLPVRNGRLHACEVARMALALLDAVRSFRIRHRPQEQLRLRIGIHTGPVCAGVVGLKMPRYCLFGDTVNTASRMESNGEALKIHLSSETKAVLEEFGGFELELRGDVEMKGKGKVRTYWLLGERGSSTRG
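Compound pre-incubated 30 min at room temperature on GloSensor-loaded HEK293 cells stably carrying hNpr1 and the pGS-40F cGMP biosensor. Stimulation uses hNppA at 0.1 nM final; luminescence is taken at baseline and 20 min post-agonist.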
HEK293 tox: HEK 293 cell cytotoxicity; Potency, µM (series often up to 115 µM), inactives show top-dose activity change, negative = cytotoxicity, hits mostly inhibitors; HEK 293 viability, ATP luminescence (CellTiter-Glo), 48-72 h; actives 6.6% (n = 94,000); also: nearly all actives have a fitted effect of over 60% in size
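Read-out: CellTiter-Glo ATP luminescence. Cells: HEK 293, 250 cells/well. Exposure: 48 or 72 hr, 37 degree Celsius.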
An asterisk follows results filed as active; [ ] = another dose, or the depositor's remark. Unless noted, calls follow the shape of the dose curve; as a rule, active = well fitted curve in the direction sought with a large enough effect; inconclusive = small, poorly fitted or top-dose-only effect, or another doubt; inactive = no such curve, though single readings can be large; an effect the other way counts as inactive or inconclusive. % is scaled to controls: 0 for no effect and ±100 for the full control effect; potency is read from the fitted curve at half-maximal effect.

Results for O=C(Nc1cccc(C(F)(F)F)c1)N[C@H]1[C@H](O)[C@@H](N2CCC(Cc3ccccc3)CC2)[C@@H]2OC[C@H]1O2 ?
3T3 cytotox: 35µM*; Luciferase inh: inactive; GPT2 inh: 4%; hNpr1 antagonist: -21%; HEK293 tox: inconclusive

Results for CCc1ccc(CN2CCCC23Cc2ccccc2CNC3=O)cc1 (stereo not given) ?
3T3 cytotox: inconclusive; GPT2 inh: inactive; HEK293 tox: 89µM*

How did O=C(COc1ccccc1)N[C@H]1CO[C@H]2[C@@H]1OC[C@@H]2n1nnnc1Oc1ccc(-n2cncn2)cc1 do in these assays?
3T3 cytotox: -23%; Luciferase inh: inactive; GPT2 inh: -24%; hNpr1 antagonist: 2%; HEK293 tox: 4%

Results for CN(CCc1noc(C2CN(Cc3cccc(C#N)c3)C2)n1)C(=O)C1CCOCC1 ?
3T3 cytotox: -28%; GPT2 inh: -6%; HEK293 tox: -25%

What do the screens show for `CC(=O)N1CCC(NC[C@@H]2C=C(C)[C@H](Cc3nc4ccccc4[nH]3)C[C@H]2C(C)C)CC1`?
3T3 cytotox: 112µM*; Luciferase inh: inactive; GPT2 inh: inactive; hNpr1 antagonist: -18%[70.6 µM]; HEK293 tox: 89µM*

Results for Cn1cc(C(=O)NCC2CN(C(=O)c3ccc(Oc4ccccc4)cc3)CC23CN(c2ccccc2)C3)cn1 (stereo not given) ?
3T3 cytotox: inconclusive; Luciferase inh: inactive; GPT2 inh: inactive; hNpr1 antagonist: -30%; HEK293 tox: inconclusive

What do the screens show for `CCOC(=O)CN1Cc2ccccc2N(CC(O)COc2ccc(OC)cc2)CCC1=O` (stereo not given)?
3T3 cytotox: -28%; HEK293 tox: inconclusive

Results for O=C(NC1CCNCC1)c1cc(C2CC2)nc2c1c(C1CCCN1)nn2-c1ccccc1 (stereo not given) ?
3T3 cytotox: 22µM*; GPT2 inh: inactive; HEK293 tox: 45µM*

What do the screens show for `O=C(NC1CC1)c1nc2sccn2c1-c1ccncc1`?
3T3 cytotox: -21%[138 µM]; GPT2 inh: -11%[88.5 µM]; HEK293 tox: -19%[172 µM]

Results for COc1ccccc1CC(=O)N1CCC2(CC1)N=C(c1ccc(Cl)cc1)NO2 ?
3T3 cytotox: inconclusive; Luciferase inh: inactive; GPT2 inh: 3%; hNpr1 antagonist: inconclusive; HEK293 tox: 45µM*

How did c1csc(-c2nc3nccc(-c4cc5ccccc5o4)n3n2)c1 do in these assays?
3T3 cytotox: -28%; Luciferase inh: inactive; GPT2 inh: 2%; hNpr1 antagonist: 4%; HEK293 tox: inconclusive

Results for COc1ccc2[nH]c3c(c2c1)CCNC31CCN(C(=O)c2ccccc2F)CC1 ?
3T3 cytotox: inconclusive; Luciferase inh: inactive; GPT2 inh: -3%; hNpr1 antagonist: 4%; HEK293 tox: inconclusive

What do the screens show for `Cc1ccc(C(=O)N2CCCC3(CCNCC3)CC2)cc1Cl`?
3T3 cytotox: 79µM*; Luciferase inh: inactive; GPT2 inh: -27%; hNpr1 antagonist: -1%; HEK293 tox: inconclusive

Results for N[C@H]1CCN2C(=O)c3cc(-c4ccc(Cl)cc4)ccc3NC(=O)[C@@H]2C1 ?
3T3 cytotox: 32µM*; Luciferase inh: inactive; GPT2 inh: inactive; hNpr1 antagonist: 0%[70.6 µM]; HEK293 tox: 40µM*

How did COc1ccc(Nc2cc3c(cn2)CN(CCc2ccccc2)CCN3)cc1OC do in these assays?
3T3 cytotox: 25µM*; Luciferase inh: inactive; GPT2 inh: inconclusive; hNpr1 antagonist: -5%[70.6 µM]; HEK293 tox: 50µM*

Results for O=C(C1CC1)N1CC2(CCCN2C2COC2)Cc2ccccc21 (stereo not given) ?
3T3 cytotox: inactive; GPT2 inh: -5%; HEK293 tox: 3%

What do the screens show for `COc1ccc(-c2cc(N3CCN(C(=O)c4ccc(C)c(F)c4)CC3)n[nH]2)cc1`?
3T3 cytotox: inconclusive; Luciferase inh: inactive; GPT2 inh: inactive; hNpr1 antagonist: -3%; HEK293 tox: inconclusive

What do the screens show for `COC(=O)CNC(=O)c1nc(-c2ccc(Cl)cc2)c2ccccn12`?
3T3 cytotox: inconclusive; Luciferase inh: inconclusive; GPT2 inh: inactive; hNpr1 antagonist: 17%[70.6 µM]; HEK293 tox: -19%[172 µM]

Results for COc1ccc(Cn2c(C3CCN(C(=O)COc4cccc(C)c4)CC3)n[nH]c2=O)cc1 ?
3T3 cytotox: inconclusive; Luciferase inh: inactive; GPT2 inh: 3%; hNpr1 antagonist: -2%; HEK293 tox: -3%

What do the screens show for `CC1(c2ccccc2)N(Cc2ccccc2)C(=O)OC12CCN(Cc1ccc(O)cc1)CC2` (stereo not given)?
3T3 cytotox: inconclusive; Luciferase inh: inactive; GPT2 inh: 0%; hNpr1 antagonist: -19%; HEK293 tox: inconclusive

What do the screens show for `O=C(C[C@@H]1CCNC[C@@H]1Cc1cc(COc2ccccc2)on1)NCc1cccnc1`?
3T3 cytotox: -16%[174 µM]; Luciferase inh: inactive; GPT2 inh: -3%[88.5 µM]; hNpr1 antagonist: -5%[70.6 µM]; HEK293 tox: -15%[172 µM]

What do the screens show for `Cc1ccc(C(=O)N2CCC(N3C(=O)C4(CCCCC4)C3c3ccncc3)CC2)cc1` (stereo not given)?
3T3 cytotox: inconclusive; GPT2 inh: -1%; HEK293 tox: inconclusive

What do the screens show for `O=C(C1CCCN1[S+](=O)([O-])c1cccc(C(F)(F)F)c1)N1CCC(c2nc3ccncc3[nH]2)CC1` (stereo not given)?
3T3 cytotox: inconclusive; GPT2 inh: -3%; HEK293 tox: 2%

What do the screens show for `CC(C(=O)N1CCN(c2cc(-c3ccc(Cl)cc3)[nH]n2)CC1)c1ccccc1` (stereo not given)?
3T3 cytotox: inconclusive; Luciferase inh: inactive; GPT2 inh: inactive; hNpr1 antagonist: 0%; HEK293 tox: 28µM*

How did Cn1ncc2c(C(=O)NCc3cccc(Cl)c3)cc(C(C)(C)C)nc21 do in these assays?
3T3 cytotox: inconclusive; GPT2 inh: inactive; HEK293 tox: 50µM*

What do the screens show for `Cc1ccc(-c2cc(C(=O)NCCc3ccc(Cl)cc3)c3cnn(C)c3n2)c(C)c1`?
3T3 cytotox: inconclusive; GPT2 inh: 5%; HEK293 tox: inconclusive

What do the screens show for `COc1cccc(-c2cn3cc(C(=O)NCCc4ccccc4)nc3s2)c1`?
3T3 cytotox: inconclusive; GPT2 inh: inactive; HEK293 tox: inconclusive

How did Cc1ccc(Nc2ccnc(N3CCCC(C(=O)NCCc4ccc(F)cc4)C3)n2)cc1 (stereo not given) do in these assays?
3T3 cytotox: 32µM*; GPT2 inh: inactive; HEK293 tox: 32µM*

What do the screens show for `O=C1NCCCc2[nH]c(-c3cnn(-c4cccc(F)c4)c3)nc21`?
3T3 cytotox: -24%; Luciferase inh: 22µM*; GPT2 inh: inactive; hNpr1 antagonist: -21%; HEK293 tox: inconclusive
